Hit rate of the full screen: of about 210,000 compounds, about 5,900 (2.8%) were called active. Inconclusive results (about 5%) are left out. The entries come from a sample that favours actives as a whole. A number with no mark means an inactive call. The call rests on the fitted dose curve; in most records, active means well fitted activation curve with a large enough effect; inconclusive means small, poorly fitted or top-dose-only effect; inactive means no such curve, though single readings can be large or run the other way.
Assay: qHTS Assay for Enhancers of SMN2 Splice Variant Expression; further: nearly all actives have a fitted effect of over 55% in size; on activity change, positive = activation: % of control where 0% means no effect
Conditions: HEK293 SMN2-luciferase splicing reporter, luminescence, 30-36 h; series mostly up to 46.1 µM; activity change, positive = activation: at the top concentration
Method in brief: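 HEK293 cells carry an SMN2 […]–luciferase reporter in which exon 7 inclusion puts luciferase in frame. Cells were plated 10-12 h before compound addition, then incubated 30-36 h at 37C. ONE-Glo luminescence was read; sodium butyrate at 4.5 mM final served as control.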
Potency means the concentration at half of the fitted maximal effect.

Row | SMILES | activity change, positive = activation [%] | Potency
1 | S=C(NCc1ccco1)Nc1ccc2c(c1)OCCO2 | – | 15.8 µM (active)
2 | CC(=O)c1ccc(NC(=S)NC(=O)CC(C)C)cc1 | – | 7.94 µM (active)
3 | Cn1c(=O)cc(OCC(=O)N2CCN(c3ccccc3)CC2)c2ccccc21 | 4.37 | –
4 | COc1ccccc1-c1cc(C(F)(F)F)nc(S(=O)(=O)CCCC(=O)Nc2ccc(F)cc2F)n1 | 2.69 | –
5 | CCc1cc2c(cc3c(=O)n(CC(=O)NCc4cccc(Cl)c4)nc(CC)n32)s1 | -8.46 | –
6 | CCOc1cccc(NC(=O)CSc2ncc(-c3ccc(Cl)cc3)[nH]2)c1 | -10.3 | –
7 | COc1ccc(-n2c(C)nc3c(cnn3-c3ccc(F)cc3)c2=O)cc1 | -9.72 | –
8 | Cc1ccnc(NC(=O)c2ccc(NC(=O)c3ccco3)cc2)c1 | – | 10 µM (active)
9 | Cc1ccccc1OCC(=O)Nc1c(C(=O)Nc2ccccc2F)oc2ccccc12 | 13.5 | –
10 | Cc1csc(NC(=O)Nc2ccccc2[N+](=O)[O-])n1 | – | 5.62 µM (active)
11 | CCNC(=O)N1CCNC(=O)C1CC(=O)Nc1ccc(C(=O)OCC)cc1 (stereo unspecified) | -30.7 | –
12 | CCOC(=O)c1ccc(-c2ccc(/C=C(\C#N)C(=O)Nc3ccc(OCC)cc3)o2)cc1 | -11.3 | –
13 | COc1ccc(C(=O)/C=C/Nc2ccccn2)cc1 | – | 1.41 µM (active)
14 | O=c1oc2ccccc2cc1-c1cn(-c2ccccc2)c(=S)[nH]1 | -69.9 | –
15 | CSc1ccc(CCNC(=O)c2cnn(-c3ccccc3)c2-n2cccc2)cc1 | -6.66 | –
16 | Cc1ccc2nc(/C(C#N)=C\c3ccc(OC(=O)c4cccs4)cc3)[nH]c2c1 | 1.65 | –
17 | Cc1cc(N2CCCC2)n2nc(C)c(-c3ccccc3)c2n1 | – | 11.2 µM (active)
18 | Cc1ccc(NC(=O)C(Cc2ccccc2)NS(=O)(=O)c2ccc3c(c2)oc(=O)n3C)cc1C (stereo unspecified) | -9.69 | –
19 | c1ccc(CCc2nc(-c3ccncc3)no2)cc1 | 24 | –
20 | C=Cc1ccc(Cn2c(C(=O)OC)cc3sc(C)cc32)cc1 | 18.4 | –
21 | CCc1cc(C(c2ccccc2OC)N2CCOCC2)c(NC(=O)c2ccccc2)s1 (stereo unspecified) | -19.6 | –
22 | C=C(C)CSc1nnc(-c2ccc(C)cc2)n1N | – | 8.91 µM (active)
23 | Cc1nc2ccc(NC(=O)C(F)(F)F)cc2o1 | -4.98 | –
24 | Cc1c(C(=O)NCc2ccccc2Br)oc2ccc3c(c12)C(=O)CC(C)(C)O3 | 11.5 | –
25 | CCc1ccc2oc(-c3ccc(N)cc3)nc2c1 | – | 1 µM (active)
26 | O=C(CSc1nnc(-c2ccc([N+](=O)[O-])cc2)o1)Nc1ccccn1 | – | 3.16 µM (active)

Row | SMILES | activity change, positive = activation [%] | Potency
27 | COc1ccc(CNC(=O)CC2Oc3ccc(C)cc3NC2=O)cc1 (stereo unspecified) | 3.76 | –
28 | CCOC(=O)c1cn(Cc2cccc(C)c2)nn1 | 0.18 | –
29 | O=C(Nc1cccc(C(=O)N2CCCC2)c1)c1ccccc1 | 9.99 | –
30 | CS(=O)(=O)n1nc(-c2ccccc2)nc1NCc1ccco1 | 2.41 | –
31 | COC(=O)Cn1cc(C(=O)c2cccs2)c2ccccc21 | 8.54 | –
32 | Cc1ccc(CCNC(=O)Cn2c(-c3cccs3)cc3cc(F)ccc32)cc1 | -4.22 | –
33 | CS(=O)(=O)c1ccc2c(c1)SC1=NC(=O)/C(=C/c3ccco3)C(=N)N12 | 9.12 | –
34 | Cc1ccccc1NC(=O)Cn1c(=O)n(CCCCC(=O)NCc2ccccc2Cl)c(=O)c2ccccc21 | -3.56 | –
35 | O=C(c1ccco1)n1nc(-c2ccc(Cl)cc2)nc1NCc1ccccc1 | 9.32 | –
36 | CS(=O)(=O)NCc1ccc(C(=O)NCc2ccccc2)cc1 | -3.72 | –
37 | CSc1ccc(C#N)cc1NC(=O)c1cccc(Cl)c1 | 12.8 | –
38 | CC(C)Sc1oc(-c2cccs2)nc1S(=O)(=O)c1ccc(Cl)cc1 | 0.89 | –
39 | COc1cc(/C=N\Nc2ccc([N+](=O)[O-])cn2)ccc1OCC(=O)O | 7.65 | –
40 | CC(=O)Nc1cc2ccc(OC(C)=O)cc2oc1=O | 3.43 | –
41 | COc1ccc(C2NC(=O)N(C)C3=C2C(=O)N(c2ccc(C(=O)O)cc2)C3)cc1 (stereo unspecified) | -7.2 | –
42 | FC(F)(F)c1cc(Nc2nc3ccccc3c3nncn23)ccc1Cl | -29.6 | –
43 | COc1ccc(C(=O)Nc2nncs2)c(OC)c1 | – | 11.2 µM (active)
44 | Cc1ccc(F)cc1NC(=O)c1ccc2c(c1)OCO2 | -18.3 | –
45 | CCc1ccc(NC(=O)N2CCN(c3ccccc3)CC2)cc1 | 1.4 | –
46 | O=C1OC(C(=O)Nc2cccc(Br)c2)Cc2ccccc21 (stereo unspecified) | 0.983 | –
47 | CCS(=O)(=O)c1nc(S(=O)(=O)c2ccc(C)cc2)c(NCc2ccc(Cl)cc2)s1 | 1.21 | –
48 | CCC(=O)Nc1cccc(NC(=O)c2cccnc2)c1 | -15.2 | –
49 | COC(=O)c1c(NC(=O)c2ccc(Cl)c(Cl)c2)sc2c1CCCC2 | -7.09 | –
50 | CCCCCn1c(=O)[nH]c2cc(C(=O)NCCN(C)CCCC)ccc2c1=O | 15.9 | –
51 | CCOC(=O)c1nnn(CC(=O)NC(=O)Nc2ccccc2F)c1C(=O)OCC | -4.64 | –

Reference: PubChem BioAssay AID1458 (National Center for Advancing Translational Sciences (NCATS), 2008)
